The record followed here is PubChem BioAssay (NCI).

About 83,000 compounds went through this panel and 20% of them were active in at least one assay; those are over-represented in the sample as a whole.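 In brief: 96-well plates, 48 h treatment, single concentration, percent growth endpoint.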 Values without a mark were called inactive. Calls of active or inactive are those of the source. How the source made its calls: active means growth percent below 10; inactive means the rest.

Among the test systems are HCT-15 colon; HT29 colon; SNB-75 CNS; SNB-19 CNS; U251 CNS; PC-3 prostate; SK-MEL-5 melanoma; UACC-62 melanoma; LOX IMVI melanoma; SK-MEL-28 melanoma.
Common to all, as to test: NCI-60 one-dose screen, 48 h (100 = growth as untreated, 0 = no growth, -100 = all killed)
Common to all, as to details: 10 µM unless noted

In the case of `COc1ccc(Cn2cc3c(c2)-c2oncc2CC3)cc1`, the growth is 54.8% in the test with HCT-15 colon; 9.48% (active) in the test on HT29 colon; 50.6% with SNB-75 CNS; 71.8% in the test with SNB-19 CNS; 42.8% in the test on U251 CNS; 82.3% with PC-3 prostate. Also, the growth in the test with SK-MEL-5 melanoma is 49.7%; in the test on UACC-62 melanoma, 38.6%; with LOX IMVI melanoma it was 59%; in the test on SK-MEL-28 melanoma, 69.9%.

`COc1ccc(N/N=C/c2ccc3c(c2)Sc2ccccc2N3C)cc1`: the growth in the test on HCT-15 colon was 84.5%; in the test with HT29 colon, 98.6%; in the test on SNB-75 CNS it was 73.5%; with SNB-19 CNS it was 81.1%; with U251 CNS, 63.9%; in the test on PC-3 prostate, 44.4%. Besides, the growth with SK-MEL-5 melanoma was 77%; in the test with UACC-62 melanoma, 10.8%; with LOX IMVI melanoma, 28.1%; in the test on SK-MEL-28 melanoma, 100%.

For `CCCC1Cc2cc(-n3nc(C)c4c3CC(C)(C)CC4=O)cc(NC3CCC(O)CC3)c2C(=O)N1` (stereo not given), the growth with HCT-15 colon is 26.1%; in the test on HT29 colon it was 11.6%; with SNB-75 CNS, 66.6%; with SNB-19 CNS, 50%; with U251 CNS, 41.5%; in the test with PC-3 prostate, 42.8%. Also, the growth is 40.7% in the test with SK-MEL-5 melanoma, 6.33% (active) in the test with UACC-62 melanoma, 5.91% (active) with LOX IMVI melanoma and 31.5% in the test with SK-MEL-28 melanoma.

In the case of `CN1C(=O)N(C)C2C1NN=c1s/c(=C\c3ccc(F)cc3)c(=O)n12` (stereo not given), the growth is 27.3% with HCT-15 colon; 2.74% (active) in the test on HT29 colon; -7.45% (active) in the test with SNB-75 CNS; 34.8% with SNB-19 CNS; 26.8% in the test with U251 CNS; 34.8% with PC-3 prostate. The growth with SK-MEL-5 melanoma was 31.7%; in the test with UACC-62 melanoma, 26.7%; in the test on LOX IMVI melanoma, 36.1%; with SK-MEL-28 melanoma, 59.4%.

With `COc1ccc(CNc2ccc3nc(CCC4CCCCC4)[nH]c3c2)cc1`, the growth in the test with HCT-15 colon was 42%; with HT29 colon, 18.4%; in the test with SNB-75 CNS, 69.4%; with SNB-19 CNS, 84%; in the test with U251 CNS, 60.9%; in the test with PC-3 prostate, 59.1%. For the same compound, the growth with SK-MEL-5 melanoma was 38%; with UACC-62 melanoma, 69.9%; with LOX IMVI melanoma, 81.5%; in the test on SK-MEL-28 melanoma, 76.4%.

Regarding `COc1ccc(-c2ccc(-c3ccc(C(=N)N)o3)o2)cc1`, the growth in the test on HCT-15 colon is -7.49% (active); in the test with HT29 colon it was -9.08% (active); in the test with SNB-75 CNS, 43.6%; in the test on SNB-19 CNS, 15.5%; with U251 CNS, -29.3% (active); in the test with PC-3 prostate, 25.5%. Further, the growth with SK-MEL-5 melanoma was 25.6%; in the test on UACC-62 melanoma, -61.1% (active); with LOX IMVI melanoma, -58.1% (active); in the test with SK-MEL-28 melanoma it was 71.1%.

As to `CCCC[N+]1(C)CCN=C1Cc1ccccc1` (stereo not given), the growth with HCT-15 colon was 103%; in the test on HT29 colon it was 89.3%; in the test with SNB-75 CNS, 99.6%; in the test on SNB-19 CNS it was 104%; with U251 CNS, 95.8%; with PC-3 prostate it was 87.2%. In addition, the growth is 97.8% in the test on SK-MEL-5 melanoma, 96.7% in the test on UACC-62 melanoma, 99.8% in the test on LOX IMVI melanoma and 110% in the test on SK-MEL-28 melanoma.

In the case of `COc1ccc(C2=C/C(=C\c3ccccc3O)C(=O)N2Cc2ccccc2)cc1`, the growth was 67.6% with HCT-15 colon; 102% with HT29 colon; 92.3% with SNB-75 CNS; 82.3% in the test with SNB-19 CNS; 83.9% with U251 CNS; 52.2% in the test with PC-3 prostate. In addition, the growth in the test on SK-MEL-5 melanoma is 66.2%; in the test on UACC-62 melanoma, 63.9%; in the test with LOX IMVI melanoma it was 81%; with SK-MEL-28 melanoma it was 79.9%.

For the compound `CCOC(=O)c1c(Nc2nc3ccccc3s2)sc2c1CCC(=O)C2`, the growth with HCT-15 colon is 45.1%; with HT29 colon, 55.4%; in the test with SNB-75 CNS it was 74.8%; in the test on SNB-19 CNS it was 45.8%; in the test on U251 CNS, 20.5%; in the test with PC-3 prostate it was 22.2%. For the same compound, the growth in the test with SK-MEL-5 melanoma was 61.2%; with UACC-62 melanoma, 43.1%; in the test on LOX IMVI melanoma, 40.1%; in the test with SK-MEL-28 melanoma it was 108%.

Regarding `COc1cccc(/C=C2\CCc3ccccc3C2=O)c1`, the growth was 87.2% in the test on HCT-15 colon; 77.1% in the test with HT29 colon; 97.4% in the test with SNB-75 CNS; 75.7% in the test with SNB-19 CNS; 83.2% in the test with U251 CNS; 83.4% in the test with PC-3 prostate. The growth in the test on SK-MEL-5 melanoma was 76.8%; in the test with UACC-62 melanoma, 80.1%; in the test on LOX IMVI melanoma, 80.2%; in the test on SK-MEL-28 melanoma, 118%.

Regarding `CCOC(=O)C1=C(c2ccccc2)N=C2SC=C(c3cccc([N+](=O)[O-])c3)N2C1c1ccc(O)cc1` (stereo not given), the growth was 97.7% with HCT-15 colon; 105% with HT29 colon; 91.4% with SNB-75 CNS; 97% with SNB-19 CNS; 96.6% with U251 CNS; 94.8% in the test on PC-3 prostate. Moreover, the growth in the test with SK-MEL-5 melanoma was 97.7%; with UACC-62 melanoma it was 92.7%; with LOX IMVI melanoma it was 95.4%; in the test with SK-MEL-28 melanoma, 104%.

For `C#Cc1cccc(Nc2ncnc3ccc(-c4cnc(Cl)c(NS(C)(=O)=O)c4)cc23)c1`, the growth is -32.2% (active) with HCT-15 colon; -21.1% (active) with HT29 colon; -21.8% (active) in the test on SNB-75 CNS; -24.3% (active) with SNB-19 CNS; -61.6% (active) in the test with U251 CNS; -7.01% (active) with PC-3 prostate. Also, the growth was -95.6% (active) with SK-MEL-5 melanoma, -67.9% (active) in the test with UACC-62 melanoma, -53.4% (active) in the test with LOX IMVI melanoma and -12.1% (active) with SK-MEL-28 melanoma.

Consider `Brc1ccc(-c2nn(-c3ccccc3)cc2-c2nn[nH]n2)s1`, for which the growth in the test on HCT-15 colon was 96.2%; in the test with HT29 colon it was 117%; in the test with SNB-75 CNS, 92.7%; in the test on SNB-19 CNS it was 87.3%; with U251 CNS, 87.8%; in the test with PC-3 prostate, 93.7%. The growth in the test on SK-MEL-5 melanoma is 90%; in the test on UACC-62 melanoma, 85.1%; with LOX IMVI melanoma, 90.9%; with SK-MEL-28 melanoma it was 96.2%.
